Drawing on the supplement of paper PMC6555819, this text covers PBM binding z-score for 40 sequences.

One test relates to PPARg:RXRa 270nM:90nM, anti-RXR (NR concentration 270 nM, RXRa partner concentration 90 nM). The experiment in a line: PBM binding z-score (relative to random genomic background probes); higher = stronger binding; sequences stand for … in GC…GCGATTGACAGCGTAGAATGAAGG
Summed up: (§1)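 The probes on custom Agilent 4×180K protein-binding microarrays were double-stranded, with 34-nt variable regions bearing direct-repeat seeds, single-nucleotide variants, half-site ablations and random human genomic background sequences. Incubation lasted 1 h with ligand-free nuclear receptor dimers in PBS pH 7.4, 2% milk, 0.02% Triton X-100, 1 mM DTT, 0.2 mg/mL BSA and 0.4 mg/ml salmon testes DNA. Antibodies against each partner (one per run) detected bound dimers, and fluorescence scans were regression-normalized. Binding z-scores take the random background probes as reference.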
Sequence CCAGACAGGAGAGAAGGTAACTCAGCCTCGATTA returned a PBM binding z-score of -0.148.

Turning to CGTCAAAGTTCAAGGTAACGTACCAGAAAGCAGC, the PBM binding z-score turned out to be 5.05.

Sequence TCTAGTTGGTCACGGAAGTCACACACGACGGGTA came in with a PBM binding z-score of 1.85.

ATATGTAGGTTATCGGTTCATTCAGTTTGCGCAT returned a PBM binding z-score of 5.22.

On to CCTAGCAGGCCAATGTGGGTCACTCAAGGCTTGA, for which the PBM binding z-score was determined as 2.65.

In turn, TCATATAGGTAATACAGGTGAAAGTTGGCATCTA showed a PBM binding z-score of 4.06.

GCTAGCATGCCATTTGGGTCACTCAATGACGGGC yielded a PBM binding z-score of 0.752.

For the sequence CGTCAAAGTTCAAGGTAACGTTACAGAAAGCAGC, the PBM binding z-score was found to be 5.04.

For CCTTACGGGTCAAGGTTATAGCACGGGTGGTACG, the PBM binding z-score amounted to 4.69.

For the sequence CGAACTAGGGCATCCAGGACAGTGAATACATTGA, the PBM binding z-score worked out at 2.52.

For the sequence TTATCAAGGTGAAGGTCGTTGATCCCTCTGTAGA, the PBM binding z-score was determined as 3.88.

For CCAGACAGGTGAAATGTAACTCAGTCTGGTACGC, the PBM binding z-score came to 1.5.

Turning to GATTCAGGGTCAAGGCCAGAGTACGCGTATTGAT, the PBM binding z-score is 6.72.

In the case of CGTCCAAGGTCAATGCTAGGTAAGTGAAAGCATT, the PBM binding z-score amounted to 4.15.

CTCGAAAGGTCGTGCTCAGGTGACTATACCAAAC came in with a PBM binding z-score of 3.95.

The sequence GCTGCTAGGTCCGGTTGGTCAGCTAACGGGTACG yielded a PBM binding z-score of -0.342.

Turning to TTACCAAGGTGAGCTGAGGTCGTTGACCCAACTC, the PBM binding z-score stood at 0.96.

TCTATTAGTTGACGGGCAACCGACGAGTCCGTTT came in with a PBM binding z-score of 1.62.

For the sequence TTACCAAGGTGAACGTCGTTGATCCCTCTGTAGA, the PBM binding z-score came to 1.25.

In the case of GCTATTAGTCGAAAGGGCAACCGAATGATTCTCG, the PBM binding z-score was 4.04.

CCTAGCAGGCTAGGGTCACTCAAGCATTTCGCTT had a PBM binding z-score of 1.87.

For the sequence CGTCCAAGGTCAAAAGTCAGTGAAGAGATGACGG, the PBM binding z-score worked out at 5.87.

ATCGAAAGATCGTGAGGTGAGTATACAGAAAGGC displayed a PBM binding z-score of -0.00875.

CCTCGGAGGACCACAGGAGGTCAGAGCTGCCAGA gave a PBM binding z-score of 0.0668.

In turn, TCGAGTAGGTTACCAATGGGGTATTCAGCTTTCT returned a PBM binding z-score of 1.14.

The sequence AGAACGAGGGCACGCTGAGATGATAGCAGAGTAG gave a PBM binding z-score of 1.98.

ATCTCTAAGTAAAGTTCAGTGAAAGATCGATAGA: the PBM binding z-score was 2.92.

In turn, TCTTGTAGATCAAAAGAGGTTAAGAAAGTGCGCT yielded a PBM binding z-score of 1.59.

With ATATGTAGGTTAAGGGTCATTCAGGTTGGTTCGC, the PBM binding z-score is 9.78.

As for CGAACTAGGTCACTGACAGGACAGTGAATAGTAA, the PBM binding z-score worked out at 6.65.

On to CCTACTGGGCCATCACGTCATTGATATCAACGTT, for which the PBM binding z-score is 1.09.

On to ACCATTAGTTGAGACGAGGGCAACCGATAGGTTG, for which the PBM binding z-score is -0.0707.

Take TCGAGTAGGTTACCAATGGGGCATTCTGCTTTCT: the PBM binding z-score was found to be 1.1.

For CAAACTAGGTCAAGAGGTCAATGTCCGCTTCCCG, the PBM binding z-score is 7.94.

Take TAGCCTAGGTCATTCATGGGCCAGTATAGAAAGC: the PBM binding z-score is 2.1.

GCTTACGGGTCAAAGGTAATAGCATGAATAGAAT showed a PBM binding z-score of 8.1.

As to TTACCAAGGTAAAGGTCGTTGATCCCTCTGTAGA, the PBM binding z-score was determined as 7.33.

TCTTGTAGATCAACAGGGGGTTAAGAAAGATCGA displayed a PBM binding z-score of 2.99.

As for CAAACTAGGTCAAGGCCAAAGTCGGTTTGTGCCA, the PBM binding z-score turned out to be 6.77.

In the case of CCAGACAGTTGAGAAGGTAACTCAGCCTCGATTA, the PBM binding z-score was -0.218.

For the next test, the system named is PPARg:RXRa 30nM:10nM, anti-RXR (NR concentration 30 nM, RXRa partner concentration 10 nM). Described as above. In outline:
as §1
Sequence CCAGACAGGAGAGAAGGTAACTCAGCCTCGATTA came in with a PBM binding z-score of 0.0221.

The sequence CGTCAAAGTTCAAGGTAACGTACCAGAAAGCAGC had a PBM binding z-score of 1.94.

TCTAGTTGGTCACGGAAGTCACACACGACGGGTA: the PBM binding z-score worked out at 3.33.

In turn, ATATGTAGGTTATCGGTTCATTCAGTTTGCGCAT had a PBM binding z-score of 2.65.

For the sequence CCTAGCAGGCCAATGTGGGTCACTCAAGGCTTGA, the PBM binding z-score is 0.359.

TCATATAGGTAATACAGGTGAAAGTTGGCATCTA showed a PBM binding z-score of 4.44.

Turning to GCTAGCATGCCATTTGGGTCACTCAATGACGGGC, the PBM binding z-score was -0.349.

Regarding CGTCAAAGTTCAAGGTAACGTTACAGAAAGCAGC, the PBM binding z-score was found to be 2.28.

The sequence CCTTACGGGTCAAGGTTATAGCACGGGTGGTACG registered a PBM binding z-score of 2.06.

As to CGAACTAGGGCATCCAGGACAGTGAATACATTGA, the PBM binding z-score was 0.606.

TTATCAAGGTGAAGGTCGTTGATCCCTCTGTAGA had a PBM binding z-score of 2.1.

The sequence CCAGACAGGTGAAATGTAACTCAGTCTGGTACGC yielded a PBM binding z-score of 0.324.

GATTCAGGGTCAAGGCCAGAGTACGCGTATTGAT displayed a PBM binding z-score of 3.1.

The sequence CGTCCAAGGTCAATGCTAGGTAAGTGAAAGCATT displayed a PBM binding z-score of 0.806.

As for CTCGAAAGGTCGTGCTCAGGTGACTATACCAAAC, the PBM binding z-score worked out at 1.46.

The sequence GCTGCTAGGTCCGGTTGGTCAGCTAACGGGTACG yielded a PBM binding z-score of -0.72.

On to TTACCAAGGTGAGCTGAGGTCGTTGACCCAACTC, for which the PBM binding z-score was -0.036.

TCTATTAGTTGACGGGCAACCGACGAGTCCGTTT gave a PBM binding z-score of 3.47.

For the sequence TTACCAAGGTGAACGTCGTTGATCCCTCTGTAGA, the PBM binding z-score was 0.514.

GCTATTAGTCGAAAGGGCAACCGAATGATTCTCG gave a PBM binding z-score of 2.32.

CCTAGCAGGCTAGGGTCACTCAAGCATTTCGCTT displayed a PBM binding z-score of -0.254.

In turn, CGTCCAAGGTCAAAAGTCAGTGAAGAGATGACGG displayed a PBM binding z-score of 3.41.

As to ATCGAAAGATCGTGAGGTGAGTATACAGAAAGGC, the PBM binding z-score was 0.225.

The sequence CCTCGGAGGACCACAGGAGGTCAGAGCTGCCAGA came in with a PBM binding z-score of -0.599.

For TCGAGTAGGTTACCAATGGGGTATTCAGCTTTCT, the PBM binding z-score stood at 1.34.

AGAACGAGGGCACGCTGAGATGATAGCAGAGTAG: the PBM binding z-score amounted to 0.819.

For ATCTCTAAGTAAAGTTCAGTGAAAGATCGATAGA, the PBM binding z-score was 1.3.

TCTTGTAGATCAAAAGAGGTTAAGAAAGTGCGCT came in with a PBM binding z-score of 2.62.

Turning to ATATGTAGGTTAAGGGTCATTCAGGTTGGTTCGC, the PBM binding z-score is 10.3.

The sequence CGAACTAGGTCACTGACAGGACAGTGAATAGTAA showed a PBM binding z-score of 3.86.

CCTACTGGGCCATCACGTCATTGATATCAACGTT registered a PBM binding z-score of 0.356.

On to ACCATTAGTTGAGACGAGGGCAACCGATAGGTTG, for which the PBM binding z-score stood at 0.0624.

TCGAGTAGGTTACCAATGGGGCATTCTGCTTTCT yielded a PBM binding z-score of 0.935.

As for CAAACTAGGTCAAGAGGTCAATGTCCGCTTCCCG, the PBM binding z-score is 6.68.

As to TAGCCTAGGTCATTCATGGGCCAGTATAGAAAGC, the PBM binding z-score came to 0.373.

The sequence GCTTACGGGTCAAAGGTAATAGCATGAATAGAAT returned a PBM binding z-score of 7.14.

As to TTACCAAGGTAAAGGTCGTTGATCCCTCTGTAGA, the PBM binding z-score was determined as 5.9.

Sequence TCTTGTAGATCAACAGGGGGTTAAGAAAGATCGA came in with a PBM binding z-score of 3.73.

Sequence CAAACTAGGTCAAGGCCAAAGTCGGTTTGTGCCA showed a PBM binding z-score of 4.34.

As to CCAGACAGTTGAGAAGGTAACTCAGCCTCGATTA, the PBM binding z-score is 0.0704.
